An excerpt weighted towards active compounds, which were near 6.7% of everything screened.
T cruzi growth-1 – inhibitors of T. cruzi proliferation | T. cruzi beta-gal in NIH3T3, GalScreen luminescence, 90 h | inhibition, % at 8.34 µM | hit rate 5.9% among 77,000 | AID 624255;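 active = mean inhibition above about 93%, with at least 55% of replicates each passing it, limit read from the data, passing the limit was not always enough; inconclusive = only one of those two conditions holds; inactive = neither condition holds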
C diff growth – inhibitors of Clostridium difficile growth. hit rate 0.25% among 86,000. growth activity, negative = inhibition, % at 16 µg/mL (by protocol). Clostridium difficile clinical isolate growth, OD600, 24 h; stronger effect = lower value. AID 1259249;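 active = mean growth activity at or below -80% and every replicate also at or below -80%; inconclusive = mean at or below -80% but some replicate above -80%; inactive = mean growth activity above -80%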;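 note: 0% = DMSO wells and -100% = levofloxacin 16 µg/mL wells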
Pf Dd2 inh – blocks growth of Plasmodium falciparum Dd2 parasites. P. falciparum Dd2 growth, SYBR Green, 72 h; stronger effect = lower value. hit rate 2.3% among 94,000. AID 1159554. activity change, % at 10 µM; in the data active = activity change below about -80%; inconclusive = no clear call, values can overlap the other calls
T cruzi growth-2 – Trypanosoma cruzi proliferation inhibition; shares compounds with T cruzi growth-1; inhibition, % at 8.35 µM; AID 651739; hit rate 72% among 5,600; T. cruzi beta-gal in NIH3T3, GalScreen luminescence, 90 h;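 active = mean replicate inhibition above about 95% and at least 55% of replicates individually reaching it, limit read from the data; inconclusive = only one of the two criteria is met; inactive = neither criterion is met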
T cruzi growth-3 – inhibitors of T. cruzi proliferation; inhibition, % at 2.09 µM; T. cruzi beta-gal in NIH3T3, GalScreen luminescence, 90 h; hit rate 21% among 5,600; shares compounds with T cruzi growth-1;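 active = mean inhibition above about 95%, with at least 55% of replicates also reaching it, limit read from the data; inconclusive = meets just one of the two conditions; inactive = meets neither condition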;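 note: plate controls were neutral control median for no effect and positive control median for full effect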
NIH3T3 tox – kills mouse NIH/3T3 fibroblasts; cytotoxicity (signal decrease), % at 8.35 µM; NIH/3T3 viability, CellTiter-Glo ATP luminescence, 90 h; shares compounds with T cruzi growth-1; AID 651742; hit rate 14% among 5,600;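 active = mean signal decrease across replicates above about 35% based on untreated-well scatter, with enough replicates individually passing, limit read from the data; inconclusive = no rule stated though some were filed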;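 note: 0% = median of neutral control wells and 100% = median of positive control wells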
3T3 cytotox 2 – kills mouse NIH/3T3 fibroblasts; shares compounds with T cruzi growth-1; NIH/3T3 viability, CellTiter-Glo ATP luminescence, 90 h; inhibition, % at 24.9 µM; hit rate 56% among 5,600; AID 651744;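 active = mean loss of cell viability signal at or above a set limit, and enough replicates individually reaching it; inconclusive = meets only the mean limit or only the replicate share; inactive = meets neither condition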;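 note: 0% = median of neutral control wells and 100% = median of positive control wells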
* = called active by the depositor; u = inconclusive; x = no result given.

SMILES	T cruzi growth-1	C diff growth	Pf Dd2 inh	T cruzi growth-2	T cruzi growth-3	NIH3T3 tox	3T3 cytotox 2
COc1cccc(-c2ccc3n(c2=O)C[C@H]2[C@H](CO)[C@@H](C(=O)N(C)C)[C@@H]3N2CC2CC2)c1	24	-1	4	x	x	x	x
CCCNC(=O)Nc1ccc2c(c1)OC[C@H](C)N(C(=O)CC)C[C@H](C)[C@@H](OC)CN(C)C2=O	x	3	13	x	x	x	x
C[C@@H]1CCCCO[C@H](CN(C)S(=O)(=O)c2ccc(Cl)cc2)[C@H](C)CN([C@@H](C)CO)C(=O)c2cc(NC(=O)Nc3ccc4c(c3)OCO4)ccc2O1	100*	-3	-85*	105*	113*	-3	11
C[C@@H]1CN([C@@H](C)CO)C(=O)c2cc(C#CCN(C)C)cnc2O[C@@H]1CN(C)Cc1ccccc1	-123	4	-16	x	x	x	x
CO[C@H]1CN(C)C(=O)c2ccc(NC(=O)C3CC3)cc2OC[C@@H](C)N(Cc2cc(F)ccc2F)C[C@H]1C	40	x	-7	x	x	x	x
CO[C@@H]1CN(C)C(=O)c2ccc(NC(=O)C3CCCC3)cc2OC[C@@H](C)N(C(=O)CC2CC2)C[C@@H]1C	66	x	-14	x	x	x	x
OC[C@H]1[C@H](c2ccc(C#CC3(O)CCCC3)cc2)[C@@H]2CN(Cc3cccnc3)CCCCN12	108*	-1	8	98*	76	0	-18
O=C(Cc1ccccc1)N[C@@H]1CC[C@@H](CC(=O)N2CCCCC2)O[C@@H]1CO	69	3	-12	x	x	x	x
O=C(Nc1nccs1)[C@@H]1[C@@H](CO)[C@@H]2Cn3c(cccc3=O)[C@@H]2N1C(=O)C1CCC1	101*	0	13	1	-13	3	1
C[C@@H]1CCCCO[C@H](CN(C)C(=O)Nc2cccc3ccccc23)[C@@H](C)CN([C@@H](C)CO)C(=O)c2cc(NS(C)(=O)=O)ccc2O1	8	19	-50	x	x	x	x
C[C@@H]1CCCCO[C@@H](CN(C)C(=O)NC2CCCCC2)[C@H](C)CN([C@@H](C)CO)C(=O)c2cc(NC(=O)Nc3ccc4c(c3)OCO4)ccc2O1	20	0	25	x	x	x	x
C[C@H](CO)N1C[C@H](C)[C@H](CN(C)C(=O)Nc2cccc3ccccc23)Oc2ccc(NS(=O)(=O)c3ccc(F)cc3)cc2CC1=O	10	-8	-6	x	x	x	x
C[C@H](CO)N1C[C@H](C)[C@H](CN(C)S(=O)(=O)c2ccc(Cl)cc2)Oc2c(NS(=O)(=O)c3ccccc3)cccc2C1=O	56	2	12	x	x	x	x
COc1ccc(NC(=O)Nc2ccc3c(c2)C(=O)N([C@H](C)CO)C[C@H](C)[C@@H](CN(C)S(=O)(=O)c2ccc(Cl)cc2)OCCCC[C@@H](C)O3)cc1	92	3	-60	x	x	x	x
C/C=C/c1ccc2c(c1)O[C@H](CN(C)C(=O)C1CCC1)[C@H](C)CN([C@@H](C)CO)S2(=O)=O	43	x	44	x	x	x	x
COc1ccc(-c2ccc3c(c2)O[C@@H](CN(C)CC2CCOCC2)[C@H](C)CN([C@@H](C)CO)S3(=O)=O)cc1	93*	-9	-53	100*	101*	51*	67*
C[C@H]1CN([C@@H](C)CO)C(=O)c2cccc(NC(=O)c3ccncc3)c2O[C@H]1CN(C)C(=O)Nc1cccc2ccccc12	96*	5	-6	u	76	-10	1
C[C@@H]1CCCCO[C@@H](CN(C)S(=O)(=O)c2cccs2)[C@@H](C)CN([C@@H](C)CO)C(=O)c2cc(NS(=O)(=O)c3ccc(Cl)cc3)ccc2O1	99	x	41	x	x	x	x
O=C(C[C@@H]1C[C@H]2c3cc(NC(=O)c4ccc5c(c4)OCO5)ccc3O[C@H]2[C@H](CO)O1)NCc1cccc(F)c1	74	2	-64	x	x	x	x
N#C[C@@H]1[C@@H](c2ccc(C#Cc3ccccc3F)cc2)[C@H](CO)N1C(=O)C1CCCCC1	87	3	-69	x	x	x	x
C[C@H](CO)N1C[C@H](C)[C@@H](CN(C)Cc2ccc(C(F)(F)F)cc2)OCCCC[C@H](C)Oc2ccc(NC(=O)Nc3cccc4ccccc34)cc2C1=O	u	-3	14	99*	107*	23	4
COc1ccc(CN2C[C@H](O)COC[C@@H]3O[C@@H](CC(=O)NCc4ccccc4Cl)CC[C@H]32)cc1	-21	44	-1	x	x	x	x
CC(=O)N[C@@H]1CC[C@@H](CC(=O)NCc2ccc(Cl)cc2)O[C@@H]1CO	-28	-2	3	x	x	x	x
C[C@@H]1CN([C@H](C)CO)C(=O)c2cc(NC(=O)Cn3cnnn3)ccc2O[C@H]1CN(C)S(=O)(=O)c1ccc(F)cc1	20	-9	-3	x	x	x	x
O=C(Nc1ccc(F)cc1)N1CCCCN2[C@H](CO)[C@@H](c3ccc(-c4cccc(F)c4)cc3)[C@H]2C1	91	37	-39	x	x	x	x
SMILES	T cruzi growth-1	C diff growth	Pf Dd2 inh	T cruzi growth-2	T cruzi growth-3	NIH3T3 tox	3T3 cytotox 2
N#Cc1ccc(-c2ccc([C@H]3[C@H]4CN(S(=O)(=O)c5ccccc5)CCCCN4[C@H]3CO)cc2)cc1	114*	4	-7	107*	76	22	24
C[C@@H]1CN([C@H](C)CO)C(=O)c2cc(NC(=O)Cc3ccccc3)ccc2O[C@@H](C)CCCCO[C@@H]1CN(C)Cc1ccc(Cl)c(Cl)c1	91	6	-55	x	x	x	x
COc1ccccc1NC(=O)N[C@H]1CC[C@@H](CCn2cc(-c3ccccc3OC)nn2)O[C@H]1CO	113*	5	-3	69	41	-13	9
CC(C)C#Cc1ccc2c(c1)O[C@H](CN(C)C(=O)C1CCCCC1)[C@@H](C)CN([C@@H](C)CO)S2(=O)=O	u	30	-34	95*	82	7	106*
O=C(C[C@H]1CC[C@@H]2[C@H](COC[C@@H](O)CN2C(=O)Cc2ccccc2)O1)NC1CCCC1	42	7	-13	x	x	x	x
O=C(Nc1ccccc1F)N1CCCCN2[C@@H](CO)[C@H](c3ccc(C#Cc4ccccc4)cc3)[C@@H]2C1	95*	0	-78	u	115*	119*	104*
C[C@@H]1CN([C@H](C)CO)C(=O)c2cc(C#CC3CC3)cnc2O[C@@H]1CN(C)C(=O)c1ccc(F)cc1	75	7	-3	x	x	x	x
COc1ccc2c3c(n(C)c2c1)[C@H](CO)N(C(=O)CN(C)C)CC31CN(C(=O)CN(C)C)C1	x	x	9	x	x	x	x
Cc1ccc(-c2ccc([C@H]3[C@@H](CO)N4CCCCN(Cc5cncnc5)C[C@H]34)cc2)cc1	18	-9	-8	x	x	x	x
O=C(NC1Cc2ccccc2C1)[C@@H]1[C@@H](CO)[C@@H]2Cn3c(cccc3=O)[C@@H]2N1C(=O)C1CC1	61	0	9	x	x	x	x
C[C@@H]1CN([C@H](C)CO)S(=O)(=O)c2ccc(C#Cc3ccncc3)cc2O[C@@H]1CN(C)C(=O)C1CCC1	-70	4	-19	x	x	x	x
